The term AC50 denotes the midpoint of the concentration-response curve, whichever way the signal moves.

Each structure is given as a SMILES string. Where “and” joins values, the source holds several entries; their conditions need not be identical. Equal values may be shown once. Calls of active or inactive are those of the source. Rule for the calls: active = hit-call score of the fitted dose curve at least 0.9, where 1 is the maximum; inactive = score below 0.9.

Read-out in this experiment: Intercellular Adhesion Molecule 1 (ICAM1), ICAM1 (gene 3383)
The experiment is described as follows: BSK_KF3CT_ICAM1: BioMAP Diversity Plus: KF3CT Assay for Intercellular Adhesion Molecule 1 (ICAM1) Biomarker Activity (AID 2283067). Particulars: primary human keratinocytes with fibroblasts; actives raise or lower the signal. How it is done: BSK_KF3CT is a cell-based, multiplexed-readout assay that uses keratinocytes and foreskin fibroblasts, a human skin primary cell co-culture, with measurements taken at 24 hours after chemical dosing in a 96-well plate.BSK_KF3CT_ICAM1 is an assay component measured in the BSK_KF3CT assay. It measures ICAM-1 antibody related to regulation of gene expression using ELISA technology.Data from the assay component BSK_KF3CT_ICAM1 was analyzed into 1 assay endpoint. This assay endpoint, BSK_KF3CT_ICAM1, was analyzed with bidirectional fitting relative to DMSO as the negative control and baseline of activity. Using a type of binding reporter, gain or loss-of-signal activity can be used to understand changes in the signaling as they relate to the gene ICAM1. Furthermore, this assay endpoint can be referred to as a primary readout, because this assay has produced multiple assay endpoints where this one serves a signaling function. To generalize the intended target to other relatable targets, this assay endpoint is annotated to the cell adhesion molecules intended target family, where the subfamily is Immunoglobulin CAM.
The levels of cell surface (or secreted, indicated by the prefix "s") biomarker endpoints were measured by ELISA. Overt cytotoxicity to cells in confluent adherent cultures (all systems other than the BT system) was assessed by measuring total protein levels using sulforhodamine B (SRB) staining in parallel cultures at the time of biomarker measurements, indicated as SRB endpoints. For proliferation assays for adherent cell types, individual cell types are cultured at sub-confluence and relative cell numbers quantified by SRB staining at time points optimized for each system (48 h: 3C and CASM3C systems; 72 h: BT and HDF3CGF systems; 96 h: SAg system). SRB was performed by staining cells with 0.1% SRB after fixation with 10% TCA and reading wells at 560 nm.Viability and proliferation of PBMC (T cells) was quantified by Alamar Blue reduction for the SAg and BT systems. For PBMC viability (referred to as PBMC Cytotoxicity within the assay endpoint names), cells were plated (75,000/well in a 96-well plate) and then chemical samples added for 1 h before addition of activators, SEB and TSST-1 (20 ng/mL final concentration each). Cells were incubated for 90 h. Then, Alamar Blue (20 uL/well) (Invitrogen, Cat DAL1100) was added for 6 h, and the plates were read with a fluorescence microplate reader at 546/580 nm (excitation/emission). For PBMC proliferation, cells were plated and activated as above but incubated for only 16 h prior to addition of Alamar Blue. Plates were read after 6 h.
As for `O=C1C=CC(=O)C=C1`, the concentration at half-maximal activity (AC50) was 24.5 µM (active) and 21.7 µM (active).

Consider `O=C1C(Cl)=C(Cl)C(=O)C(Cl)=C1Cl`, for which the AC50 was 20 µM (active). As for `CC1(C)[C@H](C(=O)O[C@H](C#N)c2cccc(Oc3ccccc3)c2)[C@@H]1C=C(Br)Br`, the result was inactive. In the case of `CCCC[N+](CCCC)(CCCC)CCCC`, the outcome was inactive. As to `Clc1ccc(-c2ccccc2)cc1`, the outcome was inactive. Still for that read-out and setting: then `CNC(=O)Oc1cc(C)c(SC)c(C)c1`, with “inactive”. `CC(C)(c1cc(Cl)c(O)c(Cl)c1)c1cc(Cl)c(O)c(Cl)c1`: the AC50 is 7.95 µM (active). Turning to `C=CC(=O)OCC(CC)CCCC` (configuration not stated), the outcome was inactive.

Turning to `[Cd+2].[Cl-].[Cl-]`, the concentration at half-maximal activity (AC50) is 29.2 µM (active) and 27.5 µM (active). With `CC(C)COP(=O)(OCC(C)C)OCC(C)C`, the outcome was inactive. On to `CCCOC(=O)c1ccccc1C(=O)OCCC`, for which the outcome was inactive.

As for `Oc1cc(Cl)ccc1Cl`, the result was inactive. `C=CCN(CC=C)C(=O)C(Cl)Cl`: the outcome was inactive. The same measure, in the same setting: then `CCCCCCCCCCCC#N`, with “inactive”. Regarding `CC(C)CCCCCCCOC(=O)c1ccccc1C(=O)OCCCCCCCC(C)C`, the outcome was inactive. Turning to `Oc1ccc(C2(c3ccc(O)cc3)c3ccccc3-c3ccccc32)cc1`, the concentration at half-maximal activity (AC50) is 11.9 µM (active) and 10.4 µM (active). Consider `CC(=O)/C=C/c1ccccc1`, for which the result was inactive. For the molecule `O=C(O)CCCc1ccc(N(CCCl)CCCl)cc1`, the AC50 is 20 µM (active). Take `COc1ccc(CO)cc1`: the result was inactive. `COC(C)(C)CCC[C@H](C)C/C=C/C(C)=C/C(=O)OC(C)C`: the outcome was inactive. `COCC(=O)N(c1c(C)cccc1C)N1CCOC1=O`: the outcome was inactive. Same read-out and setting: then `CCc1cc(C)cc(CC)c1-c1c(OC(=O)C(C)(C)C)n2n(c1=O)CCOCC2`, with “inactive”; and `CC(C)CCCCCCCOP(=O)(Oc1ccccc1)Oc1ccccc1`, with “inactive”; and `O=c1[nH]c(Cl)c(Cl)cc1Cl`, with “inactive”. For the molecule `c1ccc(Nc2ccc3ccccc3c2)cc1`, the AC50 is 36.6 µM (active). Consider `O=P1(NCCCl)OCCCN1CCCl` (configuration not stated), for which the outcome was inactive.

Take `CCC(C)c1cc([N+](=O)[O-])cc([N+](=O)[O-])c1OC(=O)C=C(C)C` (configuration not stated): the AC50 is 25 µM (active). For the molecule `CC(C)(C)C(=O)CCl`, the outcome was inactive. For the molecule `O=c1c2ccccc2c(=O)c2c1cc(Cl)c1[nH]c3c([nH]c12)c(Cl)cc1c(=O)c2ccccc2c(=O)c13`, the outcome was inactive. Turning to `O=[N+]([O-])c1ccc(Cl)cc1`, the result was inactive. Take `CC(C)(C)C(O)C(Oc1ccc(-c2ccccc2)cc1)n1cncn1` (configuration not stated): the result was inactive. Consider `N#CCCCCC#N`, for which the outcome was inactive. As for `O=[N+]([O-])O`, the outcome was inactive.

On to `Cc1ccc(OP(=O)(Oc2ccc(C)cc2)Oc2ccc(C)cc2)cc1` (tested in a mixture with another compound), for which the outcome was inactive. For `O=S(=O)(c1ccccc1)c1ccccc1`, the result was inactive.

Regarding `O=[N+]([O-])C=Cc1ccccc1`, the AC50 was 6.1 µM (active). On to `O=C(CCl)c1ccccc1`, for which the concentration at half-maximal activity (AC50) was 21.3 µM (active).

These data come from PubChem BioAssay (EPA / NIEHS).
